Source: PubChem BioAssay
Rows were chosen to be rich in hits. Some 1.7% of all compounds tested hit in one or more screens of this group.
PrP 5UTR inh: inhibition of PrP 5' UTR reporter expression; hit rate 0.35% among 340,000; inhibition, % (test concentration not listed); AID 488862, 2010; cell-based PrP 5' UTR mRNA reporter, plate reader; in the data active = inhibition above about 52%; also: 0 = median of the neutral control wells
PrPC surface inh: inhibitors of human cell surface prion protein PrPC, primary screen, cell-based, TR-FRET | TR-FRET read-out | inhibition, % at 13.8 µM | hit rate 0.43% among 370,000; in the data active = inhibition above about 24%; also: 0% = median of the test wells and 100% = reference compound wells
BJeLR lethal: MLPCN primary cell-based screen for lethality selective to Ras in HRASV12 cells; inhibition, % (test concentration not listed); BJeLR (HRASV12) viability, CellTiter-Glo ATP luminescence, 48 h; hit rate 0.17% among 300,000; in the data active = inhibition above about 50%; inconclusive = no clear call, values can overlap the other calls
SSB-PriA inh: inhibitors of Klebsiella pneumoniae PriA binding to SSB C-terminal tail, primary screen, biochemical, AlphaScreen. hit rate 0.6% among 430,000. AID 1272365, 2023. PriA–SSB C-terminal tail interaction (Klebsiella pneumoniae). AlphaScreen SSBct-PriA binding, biotinylated peptide. inhibition, % at 33 µM; in the data active = inhibition mostly above about 37%, no sharp cut-off; inactive = mostly below about 20%;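 also: plate controls were negative control peptide for no effect and reference peptide for full effect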
PfHsp40 yeast: rescue of yeast from PfHsp40 toxicity, primary screen, S. cerevisiae, ATP luminescence; S. cerevisiae expressing PfHsp40, growth rescue; growth rescue, % at 12.5 µM; hit rate 0.68% among 340,000; AID 504582, 2011; in the data active = growth rescue above about 28%, passing the limit was not always enough; inconclusive = no clear call, values can overlap the other calls;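 also: yeast W303a lacking pdr1 and pdr3 grown in galactose medium; growth measured after three days at 30 °C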
Yp Topo-I inh: Yersinia pestis topoisomerase I inhibitors, primary screen, biochemical, cleavage product accumulation, plate reader, single point | AID 504884, 2011 | hit rate 0.064% among 360,000 | DNA topoisomerase I (Yersinia pestis CO92) | Y. pestis Topo-I cleavage product accumulation | activity, % at 10 µM; in the data active = activity above about 50%, passing the limit was not always enough; inconclusive = no clear call, values can overlap the other calls
Active calls of the source: *; ? = inconclusive; / = no result given; ! = a repeat was not active.

SMILES	PrP 5UTR inh	PrPC surface inh	BJeLR lethal	SSB-PriA inh	PfHsp40 yeast	Yp Topo-I inh
Cc1ccc(NC(=O)C(=O)N2CCC(Cc3ccccc3)CC2)c([N+](=O)[O-])c1	/	/	/	39*	/	/
Cc1cccc(COCC(Cc2ccccc2)N2CCN(C(=O)c3ccc(Cl)c(Cl)c3)CCC2=O)c1 (stereo not given)	-9	7	0	2	7	23
CCSc1nnc(NC(=O)c2ccccn2)s1	-18	0	19	86*	?	-7
NC(=O)C1CCN(C(=O)Cc2csc(SCC(=O)Nc3ccc(F)cc3)n2)CC1	/	/	/	-11	/	/
Cc1nnc(NC(=O)CSc2ncc(-c3ccc(Br)cc3)n2-c2ccccc2C)s1	/	/	/	-1	/	/
COc1cc(C)c(S(=O)(=O)N2CCN(c3cc(N4CCOCC4)cnn3)CC2)cc1C	/	/	/	3	/	/
CCCN1CCCc2cc(CCNS(=O)(=O)Cc3ccc(F)cc3)ccc21	/	/	/	77*	/	/
Cc1ccc(COC(=O)c2cc([N+](=O)[O-])ccc2N2CCOCC2)cc1	77*	-5	44	/	-1	22
CCN1/C(=C/C=C/C=C/c2sc3ccccc3[n+]2CC)Sc2ccccc21	/	/	69*	/	/	/
CCn1c(=O)c(C(=O)CN2c3ccccc3CC2C)c(N)n(Cc2ccccc2)c1=O (stereo not given)	1	-4	-3	39*	0	?
Cc1ccc2c(c1)c1c(n2CC(O)CNC2CCCCC2)CCCC1 (stereo not given)	9	8	9	32	1	-16
COc1cccc(NC(=O)c2ccc(NS(=O)(=O)c3cccs3)cc2)c1	2	1	/	-1	-1	-7
COC(=O)C1(O)CC(C(C)C)=NN1C(=O)c1ccccc1 (stereo not given)	-27	2	3	-4	45*	-1
CCN(CC)c1ccc(/C=N/Nc2nc3ccccc3[nH]2)cc1	-69	37*	19	/	-1	-24
O=C(O)c1ccno1	/	/	/	-16	/	/
Cc1ccc(S(=O)(=O)Nc2cc(Cl)c(O)c3ncccc23)cc1	22	-18	22	45*	-2	-16
O=C(NNC(=O)c1cc2ccccc2cc1O)Nc1ccc(Br)cc1	-18	-1	-6	-12	36*	-18
C=CCn1c(Cc2csc(N)n2)nnc1SCC(=O)Nc1ccccc1C(F)(F)F	4	-4	-10	74*	-1	3
N=C(N)c1ccc(/C=C/c2ccc(C(=N)N)cc2O)cc1	-11	-32	-5	6	137*	-34
Cc1ccc(S(=O)(=O)N(C)CC(=O)NC[C@H](O)Cn2c3ccccc3c3ccccc32)cc1	/	/	/	3	/	/
COc1cc2ccccc2cc1C(=O)OCC(=O)N(CC(C)C)c1c(N)n(Cc2ccccc2)c(=O)[nH]c1=O	-21	-9	-4	-17	1	71*
O=C(NN=Cc1ccc[nH]1)c1cc2ccccc2cc1O	/	/	/	3	/	/
O=C(NCCCO)C(=O)Nc1ccc2c(c1)N(S(=O)(=O)c1cccs1)CCC2	-7	9	0	4	1	0
O=C(COc1ccc(Cl)cc1Cl)N1CCN(Cc2nc(-c3ccco3)cs2)CC1	/	/	/	35*!	/	/
O=C(CSc1cccc2cccnc12)NCCc1ccc(Cl)cc1	/	/	/	77*	/	/
SMILES	PrP 5UTR inh	PrPC surface inh	BJeLR lethal	SSB-PriA inh	PfHsp40 yeast	Yp Topo-I inh
COc1ccc(S(=O)(=O)N2CCCC2CNC(=O)C(=O)Nc2ccc(C)cc2)cc1 (stereo not given)	4	0	-6	-2	0	8
O=C(CN1C(=O)NC(c2ccccc2)(c2ccccc2)C1=O)NCc1ccccc1	-1	4	/	-19	-1	-3
CS(=O)(=O)Nc1cccc(C2=NN(C(=O)c3ccco3)C(c3ccccc3F)C2)c1 (stereo not given)	/	/	/	58*	/	/
CCOC(=O)c1c(C)[nH]c(N=Nc2ccccc2C)c1C	-35	-5	1	62*!	0	-2
COc1cc(NC(=O)c2cccs2)c(OC)cc1NC(=O)CCC(=O)Nc1ccc2ncccc2c1	-22	-1	58*	-13	0	26
CCOc1ccc(C(=O)Nc2ccccc2-c2csc(C)n2)nn1	/	/	/	-24	/	/
O=c1cccc2n1Cc1cc3ccccc3nc1-2	-121	-25	3	-5	2	-4
COC(=O)c1ccc(CSc2ccc([N+](=O)[O-])cc2)cc1	/	/	/	7	/	/
O=[N+]([O-])c1cc(CN2CCN(c3cccc(C(F)(F)F)c3)CC2)c2cccnc2c1O	8	-13	8	90*	48*	/
COC(=O)c1cc(=O)n(-c2ccc(C(F)(F)F)cc2)[nH]1	-13	-3	3	5	190*	-3
O=C(NCCCn1ccnc1)C(=O)NCc1ccccc1Cl	/	/	/	85*	/	/
O=C(Nc1nnc(-c2ccccc2Cl)o1)C1CC(=O)N(c2ccccc2)C1 (stereo not given)	/	/	/	46*	/	/
CCCC(=O)OCCNc1cc(Sc2nccn2C)c2nonc2c1[N+](=O)[O-]	-5	-17	94*	10	-1	-1
O=C(Nc1cc(N2CCCC2)ncn1)C1CCCN(c2ccc(-c3cccs3)nn2)C1 (stereo not given)	/	/	/	-4	/	/
CCN(CC)Cc1cc(Nc2c3ccccc3nc3c4ccccc4n(C)c23)cc(CN(CC)CC)c1O	-19	-5	/	51*	2	-41
Cc1cc(/C=N/n2c(COc3ccccc3C)nc3ccccc3c2=O)c(O)c([N+](=O)[O-])c1	-19	1	-11	/	57*	-5
O=C(NCCNS(=O)(=O)c1cccc(Cl)c1)c1ccc(NC(=O)C2CC2)cc1	/	/	/	-1	/	/
Brc1cc2c(cc1C1Nc3ccccc3C3C=CCC31)OCO2 (stereo not given)	-18	8	-2	8	-1	2
Oc1ccc(O)c2c1C1(Cl)C(Cl)=C(Cl)C2(Cl)C1(Cl)Cl	-11	5	/	4	83*	-17
Cc1cc(Cl)ccc1OCc1n[nH]c(=S)n1C1CCCCC1	-19	2	-12	9	80*	11
C[C@@H]1CCCCCCCCC(=O)OCCN[C@H](C)CCCCCCCCC(=O)OCCN[C@H](C)CCCCCCCCC(=O)OCCN1	-22	/	/	6	41*	-11
Nc1nn2c(-c3ccccn3)nnc2s1	/	/	/	60*	/	/
O=C(NCc1ccccc1Cl)c1ccc2c(=O)nc3c(-c4ccccc4)n[nH]n3c2c1	/	/	/	-10	/	/
CN1CCN(c2ccccc2NC(=O)c2ccc(N3CCCC3)c([N+](=O)[O-])c2)CC1	-10	-10	4	27	-1	-14
N/C(=N\OC(=O)c1ccc(Cl)cc1)c1ccn[nH]1	-41	5	0	/	34*	12
